Measured values reported in ChEMBL document CHEMBL5606460, “ASAP - DENV-2 NS2B-NS3 protease fluorescence single point” (2024).
Screen size: about 2,000 compounds; about 110 (5.5%) showed an effect of 50% or more. Shown is part of a subset that was picked to be rich in strong results.

Target: Genome polyprotein (dengue virus type 2) (UniProt P29990)

SMILES: O=Cc1ccc(N2CCC(C(=O)NCCc3cccc4ccccc34)CC2)cc1
- inhibition (Thailand/16681/1984, Concentration 25.0 uM, Number of replicates 1.0): 11.1%

SMILES: Cc1cc(CO)c2cccc(Cc3ccccc3C(=O)NCc3c(C)noc3C)c2n1
- inhibition (Thailand/16681/1984, Concentration 49.95 uM, Number of replicates 2.0, Standard deviation 0.3226747127660098 %): -0.757%
- inhibition (Thailand/16681/1984, Concentration 99.9 uM, Number of replicates 2.0, Standard deviation 0.21847019123152348 %): 0.39%

SMILES: COc1ccc(F)c(-c2nn(C)cc2NC(=O)c2ccccc2C(F)(F)F)c1
- inhibition (Thailand/16681/1984, Concentration 49.5 uM, Number of replicates 2.0, Standard deviation 3.583319549695768 %): -2.64%
- inhibition (Thailand/16681/1984, Concentration 99.01 uM, Number of replicates 2.0, Standard deviation 4.648656873158677 %): -2.47%
- inhibition (Thailand/16681/1984, Concentration 198.0 uM, Number of replicates 2.0, Standard deviation 3.7890463989356435 %): -2.09%

SMILES: COc1ccc(F)cc1-c1ccccc1C(=O)Nc1cnn(C)c1
- inhibition (Thailand/16681/1984, Concentration 49.5 uM, Number of replicates 2.0, Standard deviation 2.2581672831644526 %): -4.25%
- inhibition (Thailand/16681/1984, Concentration 99.01 uM, Number of replicates 2.0, Standard deviation 1.9365380229757554 %): -2.49%
- inhibition (Thailand/16681/1984, Concentration 198.0 uM, Number of replicates 2.0, Standard deviation 2.756548372009165 %): -2.95%

SMILES: Cn1cc(NC(=O)c2ccccc2C(F)(F)F)c(-c2ccc(CO)cc2)n1
- inhibition (Thailand/16681/1984, Concentration 49.5 uM, Number of replicates 2.0, Standard deviation 2.3161186941047496 %): -4.04%
- inhibition (Thailand/16681/1984, Concentration 99.01 uM, Number of replicates 2.0, Standard deviation 3.5021876776391307 %): -2.8%
- inhibition (Thailand/16681/1984, Concentration 198.0 uM, Number of replicates 2.0, Standard deviation 4.667974048773386 %): -3.05%

SMILES: NC(=O)c1cccc(NC(=O)[C@@H](NC(=O)c2ccc(Oc3ccc(C(F)(F)F)cc3)cc2)c2ccc(OCc3ccccc3)cc2)c1
- inhibition (Thailand/16681/1984, Concentration 49.5 uM, Number of replicates 2.0, Standard deviation 0.7362133947681709 %): 6.2%
- inhibition (Thailand/16681/1984, Concentration 99.01 uM, Number of replicates 2.0, Standard deviation 0.5343411171689955 %): 12.7%
- inhibition (Thailand/16681/1984, Concentration 198.0 uM, Number of replicates 2.0, Standard deviation 1.7800185360663037 %): 24.8%

SMILES: N=C(N)NCCC[C@H](NC(=O)c1nccs1)C(=O)N[C@@H](CCCCN)C(=O)N[C@@H](C(N)=O)c1ccc(OCc2ccc(C(F)(F)F)cc2)cc1
- inhibition (Thailand/16681/1984, Concentration 49.5 uM, Number of replicates 2.0, Standard deviation 0.01715005842126491 %): 96.2%
- inhibition (Thailand/16681/1984, Concentration 49.5 uM, Number of replicates 2.0, Standard deviation 0.019135343573522066 %): 96.1%
- inhibition (Thailand/16681/1984, Concentration 49.5 uM, Number of replicates 2.0, Standard deviation 0.03570815875758177 %): 95.6%
- inhibition (Thailand/16681/1984, Concentration 49.5 uM, Number of replicates 2.0, Standard deviation 0.054562972907415325 %): 95.2%
- inhibition (Thailand/16681/1984, Concentration 49.5 uM, Number of replicates 2.0, Standard deviation 0.06140896980473687 %): 95.7%
- inhibition (Thailand/16681/1984, Concentration 49.5 uM, Number of replicates 2.0, Standard deviation 0.10612104410339795 %): 97.2%
- inhibition (Thailand/16681/1984, Concentration 49.5 uM, Number of replicates 2.0, Standard deviation 0.10687631562871318 %): 95.4%
- inhibition (Thailand/16681/1984, Concentration 49.5 uM, Number of replicates 2.0, Standard deviation 0.10916370939109642 %): 95.9%
- inhibition (Thailand/16681/1984, Concentration 49.5 uM, Number of replicates 2.0, Standard deviation 0.11089004430610264 %): 91.3%
- inhibition (Thailand/16681/1984, Concentration 49.5 uM, Number of replicates 2.0, Standard deviation 0.12066541576232535 %): 96.7%
- inhibition (Thailand/16681/1984, Concentration 49.5 uM, Number of replicates 2.0, Standard deviation 0.12893024416791762 %): 95%
- inhibition (Thailand/16681/1984, Concentration 49.5 uM, Number of replicates 2.0, Standard deviation 0.18367124536344298 %): 96.2%
- inhibition (Thailand/16681/1984, Concentration 49.5 uM, Number of replicates 2.0, Standard deviation 0.22697527774705212 %): 95.7%
- inhibition (Thailand/16681/1984, Concentration 49.5 uM, Number of replicates 2.0, Standard deviation 0.262397512284336 %): 95.2%
- inhibition (Thailand/16681/1984, Concentration 49.5 uM, Number of replicates 2.0, Standard deviation 0.3581065989316027 %): 96.5%
- inhibition (Thailand/16681/1984, Concentration 49.5 uM, Number of replicates 2.0, Standard deviation 0.6751965592419794 %): 94.5%
- inhibition (Thailand/16681/1984, Concentration 49.5 uM, Number of replicates 4.0, Standard deviation 0.3877656068031149 %): 96.3%
- inhibition (Thailand/16681/1984, Concentration 49.8 uM, Number of replicates 2.0, Standard deviation 0.008615490185202914 %): 98.3%
- inhibition (Thailand/16681/1984, Concentration 49.95 uM, Number of replicates 2.0, Standard deviation 0.5898131133050937 %): 90.4%
- inhibition (Thailand/16681/1984, Concentration 50.0 uM, Number of replicates 2.0, Standard deviation 2.607110988642393 %): 82.5%
- inhibition (Thailand/16681/1984, Concentration 98.52 uM, Number of replicates 2.0, Standard deviation 0.0007930351015809821 %): 99.7%
- inhibition (Thailand/16681/1984, Concentration 99.01 uM, Number of replicates 2.0, Standard deviation 0.014371738167426778 %): 98.3%
- inhibition (Thailand/16681/1984, Concentration 99.01 uM, Number of replicates 2.0, Standard deviation 0.015720437319775387 %): 97.7%
- inhibition (Thailand/16681/1984, Concentration 99.01 uM, Number of replicates 2.0, Standard deviation 0.019361925031116632 %): 97.6%
- inhibition (Thailand/16681/1984, Concentration 99.01 uM, Number of replicates 2.0, Standard deviation 0.03515249470681415 %): 98%
- inhibition (Thailand/16681/1984, Concentration 99.01 uM, Number of replicates 2.0, Standard deviation 0.051056355111308946 %): 98.5%
- inhibition (Thailand/16681/1984, Concentration 99.01 uM, Number of replicates 2.0, Standard deviation 0.05114267185705925 %): 98.8%
- inhibition (Thailand/16681/1984, Concentration 99.01 uM, Number of replicates 2.0, Standard deviation 0.05214610402640662 %): 98.2%
- inhibition (Thailand/16681/1984, Concentration 99.01 uM, Number of replicates 2.0, Standard deviation 0.05969881927955883 %): 97.8%
- inhibition (Thailand/16681/1984, Concentration 99.01 uM, Number of replicates 2.0, Standard deviation 0.06259043026219424 %): 97.6%
- inhibition (Thailand/16681/1984, Concentration 99.01 uM, Number of replicates 2.0, Standard deviation 0.0932706385798204 %): 98.3%
- inhibition (Thailand/16681/1984, Concentration 99.01 uM, Number of replicates 2.0, Standard deviation 0.1268262734902538 %): 98.1%
- inhibition (Thailand/16681/1984, Concentration 99.01 uM, Number of replicates 2.0, Standard deviation 0.1304084184388917 %): 95.2%
- inhibition (Thailand/16681/1984, Concentration 99.01 uM, Number of replicates 2.0, Standard deviation 0.16720632611157116 %): 97.6%
- inhibition (Thailand/16681/1984, Concentration 99.01 uM, Number of replicates 2.0, Standard deviation 0.19540492798887588 %): 98.3%
- inhibition (Thailand/16681/1984, Concentration 99.01 uM, Number of replicates 2.0, Standard deviation 0.2057251739026474 %): 97.9%
- inhibition (Thailand/16681/1984, Concentration 99.01 uM, Number of replicates 2.0, Standard deviation 0.39058866931676656 %): 97.1%
- inhibition (Thailand/16681/1984, Concentration 99.01 uM, Number of replicates 4.0, Standard deviation 0.160745991426317 %): 98.2%
- inhibition (Thailand/16681/1984, Concentration 99.5 uM, Number of replicates 2.0, Standard deviation 0.012726325201561474 %): 99.3%
- inhibition (Thailand/16681/1984, Concentration 99.5 uM, Number of replicates 2.0, Standard deviation 0.04880672492519146 %): 99.4%
- inhibition (Thailand/16681/1984, Concentration 99.9 uM, Number of replicates 2.0, Standard deviation 0.33233565552852545 %): 95.1%
- inhibition (Thailand/16681/1984, Concentration 100.0 uM, Number of replicates 2.0, Standard deviation 1.0120962127020525 %): 91.1%
- inhibition (Thailand/16681/1984, Concentration 198.0 uM, Number of replicates 2.0, Standard deviation 0.008588516202155942 %): 97.6%
- inhibition (Thailand/16681/1984, Concentration 198.0 uM, Number of replicates 2.0, Standard deviation 0.009273655371549035 %): 99.3%
- inhibition (Thailand/16681/1984, Concentration 198.0 uM, Number of replicates 2.0, Standard deviation 0.015984782353635714 %): 99.5%
- inhibition (Thailand/16681/1984, Concentration 198.0 uM, Number of replicates 2.0, Standard deviation 0.02043009475977673 %): 99%
- inhibition (Thailand/16681/1984, Concentration 198.0 uM, Number of replicates 2.0, Standard deviation 0.03091218457183012 %): 99%
- inhibition (Thailand/16681/1984, Concentration 198.0 uM, Number of replicates 2.0, Standard deviation 0.034661568215359255 %): 98.9%
- inhibition (Thailand/16681/1984, Concentration 198.0 uM, Number of replicates 2.0, Standard deviation 0.04180427892619749 %): 98.9%
- inhibition (Thailand/16681/1984, Concentration 198.0 uM, Number of replicates 2.0, Standard deviation 0.05357033033128675 %): 99.3%
- inhibition (Thailand/16681/1984, Concentration 198.0 uM, Number of replicates 2.0, Standard deviation 0.055172584924276895 %): 99.5%
- inhibition (Thailand/16681/1984, Concentration 198.0 uM, Number of replicates 2.0, Standard deviation 0.06522309100757873 %): 99.1%
- inhibition (Thailand/16681/1984, Concentration 198.0 uM, Number of replicates 2.0, Standard deviation 0.07510635839598934 %): 99.3%
- inhibition (Thailand/16681/1984, Concentration 198.0 uM, Number of replicates 2.0, Standard deviation 0.08009654525967919 %): 99.1%
- inhibition (Thailand/16681/1984, Concentration 198.0 uM, Number of replicates 2.0, Standard deviation 0.10986503295031769 %): 99.2%
- inhibition (Thailand/16681/1984, Concentration 198.0 uM, Number of replicates 2.0, Standard deviation 0.15163694309685882 %): 99%
- inhibition (Thailand/16681/1984, Concentration 198.0 uM, Number of replicates 2.0, Standard deviation 0.1571827940113163 %): 98.9%
- inhibition (Thailand/16681/1984, Concentration 198.0 uM, Number of replicates 2.0, Standard deviation 0.24491837126989802 %): 98.3%
- inhibition (Thailand/16681/1984, Concentration 198.0 uM, Number of replicates 4.0, Standard deviation 0.0821711955101111 %): 99.2%
- inhibition (Thailand/16681/1984, Concentration 295.6 uM, Number of replicates 2.0, Standard deviation 0.015100035709695026 %): 100%
- inhibition (Thailand/16681/1984, Concentration 295.6 uM, Number of replicates 2.0, Standard deviation 0.020829309708871917 %): 99.9%
